Screens: PubChem, several laboratories
This is a sample that favours compounds with a hit; in the whole collection about 4% have one here.
CSC inhib: cancer stem cell inhibition. cancer stem cell-like cells viability, luminescence. AID 2717. inhibition, % at 7.5 µM. hit rate 1.1% among 300,000; in the data active = inhibition above about 75%; tested in HMLE shEcad cells
Gli-Sufu antag: antagonists of Gli-Sufu signaling; inhibition, % at 5 µM; Sufu-KO-LIGHT fibroblasts, Gli luciferase reporter luminescence; hit rate 0.74% among 340,000;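 active = inhibition above about 55%, limit read from the data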;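 note: 0% = DMSO-treated cells and 100% = wells with medium but no cells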
Mdm2-MdmX inh: disrupts the human Mdm2-MdmX interaction; O15151+Q00987; SaOS-2 split-luciferase Mdm2/MdmX complementation, luminescence; inhibition, % at 8 µM; hit rate 3% among 330,000; AID 485346;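 active = inhibition of at least 50% at 8 µM in the primary screen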
Target sequence (O15151 whole entry, looked up): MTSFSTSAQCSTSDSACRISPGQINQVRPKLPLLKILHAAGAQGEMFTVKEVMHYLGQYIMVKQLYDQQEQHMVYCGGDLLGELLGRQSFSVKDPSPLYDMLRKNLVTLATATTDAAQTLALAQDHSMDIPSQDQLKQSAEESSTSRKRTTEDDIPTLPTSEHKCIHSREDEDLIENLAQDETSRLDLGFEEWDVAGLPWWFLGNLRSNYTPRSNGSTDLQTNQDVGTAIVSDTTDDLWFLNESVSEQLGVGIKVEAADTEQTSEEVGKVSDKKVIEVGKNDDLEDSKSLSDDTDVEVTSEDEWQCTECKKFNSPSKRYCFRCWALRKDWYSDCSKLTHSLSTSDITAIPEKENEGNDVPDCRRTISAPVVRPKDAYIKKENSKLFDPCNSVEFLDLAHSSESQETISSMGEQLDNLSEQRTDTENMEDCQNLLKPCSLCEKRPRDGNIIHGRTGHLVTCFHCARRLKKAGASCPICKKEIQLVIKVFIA
Target sequence (Q00987 whole entry, looked up): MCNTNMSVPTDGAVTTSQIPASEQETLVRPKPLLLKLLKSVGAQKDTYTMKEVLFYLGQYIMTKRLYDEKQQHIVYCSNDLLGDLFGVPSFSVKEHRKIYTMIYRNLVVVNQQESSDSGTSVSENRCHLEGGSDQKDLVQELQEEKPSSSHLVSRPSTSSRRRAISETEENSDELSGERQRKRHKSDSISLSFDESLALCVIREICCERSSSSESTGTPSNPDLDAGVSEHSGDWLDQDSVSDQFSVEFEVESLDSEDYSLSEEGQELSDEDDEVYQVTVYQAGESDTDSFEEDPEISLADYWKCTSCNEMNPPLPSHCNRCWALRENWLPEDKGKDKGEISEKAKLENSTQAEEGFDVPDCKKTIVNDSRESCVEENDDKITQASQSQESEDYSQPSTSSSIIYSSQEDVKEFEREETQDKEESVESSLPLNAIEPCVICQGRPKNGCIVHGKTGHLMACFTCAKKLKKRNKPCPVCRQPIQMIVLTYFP
Shn3 3UTR inh: reduces Shn3 3'UTR luciferase signal in osteoblasts; AID 588674; inhibition, % at 12.5 µM; hit rate 0.52% among 360,000; Clone20 osteoblast Shn3 3'UTR firefly luciferase, 24 h;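 active = mean inhibition of at least 75% with every replicate also reaching 75%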;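 note: 0% = median of neutral control wells and 100% = pilot-screen positive control compound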
PAX8 reporter: PAX8 transcriptional activity inhibition; hit rate 1.2% among 360,000; AID 652154; RMG-I TPO-luciferase reporter, SteadyGlo, 24 h; inhibition, % at 12.6 µM;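 active = mean replicate inhibition at least 60% with every replicate also reaching 60%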;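 note: luciferase light reporting Pax8 driven TPO promoter activity; plate controls were median of neutral control wells for no effect and mitoxantrone controls for full effect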
Beta cell apopt: beta cell apoptosis inhibition; INS-1E cytokine-induced death, ATP luminescence, 48 h; percent of positive-control rescue, neutral wells zero; protection from apoptosis, % (test concentration not listed); hit rate 0.8% among 300,000;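 active = Every replicate reaches about 75%, or at least half do and their mean reaches it too, limit read from the data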;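 note: 0% = cytokine-treated negative control wells and 100% = positive control rescue; higher means more ATP so stronger rescue from cytokine killing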
Starred values were filed as active, the others as inactive; · = not tested or not shown.

SMILES	CSC inhib	Gli-Sufu antag	Mdm2-MdmX inh	Shn3 3UTR inh	PAX8 reporter	Beta cell apopt
C=CCNC(=O)c1ccc(N(Cc2ccc(Cl)cc2)S(C)(=O)=O)cc1	-5	5	19	7	-11	-5
CC1CCN(c2ccc(C(=O)Nc3ccc4c(c3)OCO4)cc2[N+](=O)[O-])CC1	78*	5	18	32	-10	13
CCOc1c(OC(C)=O)ccc(/C=C/c2ccc3cccc(OC)c3n2)c1[N+](=O)[O-]	43	-15	-51	8	-83	-10
O=C(O)c1ccc(N/N=C/C(Br)=C/c2ccccc2)cc1	5	-112	-75	-66	-21	0
CN(C)C(=O)C[C@@H]1CC[C@@H]2[C@H](COC[C@@H](O)CN2Cc2ccc(C(F)(F)F)cc2)O1	·	·	·	·	7	·
COc1ccccc1NC(=O)N1CC(=O)N2[C@H](CO)[C@H](c3ccc(C#CC4CC4)cc3)[C@H]2C1	·	·	·	·	-5	·
O=C(C1CCN(c2ncnc3c2nc2n3CCCCC2)CC1)N1CCN(c2cccc(Cl)c2)CC1	26	56*	36	59	47	36
CCCCn1c(/C=N/Nc2nc3ccccc3[nH]2)nc2ccccc21	·	3	47	64	7	76*
C[C@@H]1CN([C@H](C)CO)C(=O)CCCn2nncc2CO[C@@H]1CN(C)C(=O)Nc1cccc(C(F)(F)F)c1	·	·	·	·	14	·
C[C@@H]1CC[C@H]2C(=O)N3[C@@H](CC[C@@H](C)[C@@H]3c3ccc(Br)cc3)C(=O)N2[C@H]1c1ccc(Br)cc1	79*	7	14	-13	28	1
C[C@@H]1CCCCO[C@H](CN(C)C(=O)Nc2ccc(F)cc2)[C@H](C)CN([C@@H](C)CO)C(=O)c2cc(NC(=O)Nc3cccc4ccccc34)ccc2O1	·	·	·	·	11	·
COc1ccccc1N1CCN(C(=O)C2CCCN(S(=O)(=O)c3ccc4c(c3)CCCN4C(C)=O)C2)CC1 (stereo not drawn)	-2	41	28	87*	19	30
O=C(NC12CC3CC(CC(C3)C1)C2)c1ccc(-c2ccccc2Cl)o1	125*	24	-104	-34	·	16
C[C@H](CO)N1C[C@H](C)[C@H](CN(C)C(=O)Nc2ccccc2)Oc2ccc(NC(=O)Cn3cnnn3)cc2CC1=O	·	·	·	·	-11	·
CC(C)C(Cl)=NOC(=O)Nc1ccc(F)cc1	·	-15	·	99*	5	·
O=C(C[C@@H]1CC[C@H](NC(=O)Cc2ccccn2)[C@@H](CO)O1)NCCCN1CCOCC1	·	·	·	·	-18	·
Cc1ccccc1N=C1SC(CC(=O)Nc2ccc3ccccc3c2)C(=O)N1Cc1ccccn1 (stereo not drawn)	78*	7	36	26	26	3
O=C(CSc1nnc(NC(=O)c2ccc(S(=O)(=O)N3CCOCC3)cc2)s1)Nc1ccccc1C(F)(F)F	0	9	-28	8	69*	-5
COc1cc(C=CC(=O)c2cc(OC)c(OC)c(OC)c2)cc(OC)c1OC	·	14	·	62	96*	·
COc1cccc(NC(=O)C(NCCc2ccc(S(N)(=O)=O)cc2)c2ccccc2)c1 (stereo not drawn)	3	11	-47	8	74*	11
CC(C)CC#Cc1ccc([C@@H]2[C@@H](CO)N3CCCCN(S(=O)(=O)c4ccc(F)cc4)C[C@H]23)cc1	·	·	·	·	91*	·
O=C(/C=C/c1ccccc1)c1ccccc1	15	13	18	-54	-81	-8
C[C@H]1CN([C@@H](C)CO)C(=O)c2cc(NC(=O)Nc3cccc4ccccc34)ccc2O[C@H]1CN(C)Cc1ccc2c(c1)OCO2	·	·	·	·	27	·
C[C@H](CO)N1C[C@H](C)[C@@H](CN(C)Cc2ccc(Oc3ccccc3)cc2)Oc2c(NC(=O)CCCCCC(=O)Nc3ccccc3N)cccc2C1=O	·	·	·	·	63*	·
S=C(Nc1ccccc1Cl)N1CCCC(c2ccccc2)=N1	84*	-9	-3	·	-5	-3
SMILES	CSC inhib	Gli-Sufu antag	Mdm2-MdmX inh	Shn3 3UTR inh	PAX8 reporter	Beta cell apopt
C[C@@H]1CN([C@@H](C)CO)C(=O)Cc2cc(NC(=O)Nc3ccc(F)cc3)ccc2O[C@H]1CN(C)Cc1ccc(Cl)c(Cl)c1	·	·	·	·	105*	·
COCC(=O)Nc1ccc2c(c1)C(=O)N(C)C[C@H](OC)[C@@H](C)CN(C(=O)Cc1ccccn1)[C@H](C)CO2	·	·	·	·	-8	·
COc1ccc(NC(C)=O)c(C)c1	-12	-4	12	7	-5	-6
C[C@@H]1CCCCO[C@@H](CN(C)S(=O)(=O)c2ccc(F)cc2)[C@H](C)CN([C@@H](C)CO)C(=O)c2cc(NC(=O)Nc3ccc(C(F)(F)F)cc3)ccc2O1	·	·	·	·	41	·
C[C@@H]1CN([C@H](C)CO)C(=O)c2cc(NC(=O)Nc3cccc4ccccc34)ccc2O[C@@H](C)CCCCO[C@H]1CN(C)S(=O)(=O)c1ccc(F)cc1	·	·	·	·	2	·
CCC(=O)N1CC2(CN(C(=O)Nc3ccc(F)cc3)C2)c2c([nH]c3cc(OC)ccc23)[C@@H]1CO	·	·	·	·	-20	·
CCc1ccc2[nH]c3nc(N/N=C/c4cccc(O)c4)nnc3c2c1	98*	29	8	12	25	-2
C[C@H]1CN([C@@H](C)CO)C(=O)c2cc(C#CCC3CCCC3)cnc2O[C@@H]1CN(C)S(=O)(=O)c1cccs1	·	·	·	·	67*	·
Cc1snc(S(=O)(=O)/C(C#N)=N/Nc2ccc(C(F)(F)F)cc2)c1C#N	89*	-1	11	1	·	-2
CN(CC(=O)Nc1ccccc1Cl)C(=O)c1cccc(S(=O)(=O)N2CCN(c3ccc(F)cc3)CC2)c1	3	33	17	88*	18	49
CCCNC(=O)C[C@H]1CC[C@@H]2[C@H](COc3ccc(NC(=O)Nc4ccccc4)cc3C(=O)N2C)O1	·	·	·	·	15	·
COc1ccc(CN(C)C[C@H]2Oc3c(NC(=O)c4nc5ccccc5s4)cccc3C(=O)N([C@H](C)CO)C[C@@H]2C)cc1	·	·	·	·	21	·
Fc1ccccc1N1CCN(c2ncnc3nc[nH]c23)CC1	-6	-20	26	-4	-5	-7
N#C/C(=C\c1c[nH]c2ccc(Br)cc12)c1ccccn1	79*	-7	49	10	17	12
CN(C)S(=O)(=O)c1cccc(NC(=O)c2cccc(S(=O)(=O)N3CCc4ccccc43)c2)c1	·	3	21	92*	54	·
CCN1c2ccccc2NC2N=C(OC)C(c3ccccc3)C21 (stereo not drawn)	1	2	44	47	·	111*
CC(=O)/C(C#N)=C1\NC(=O)C(Cc2ccc(F)cc2)S1 (stereo not drawn)	4	9	3	8	10	1
FC(F)(F)c1nc(-c2cccnc2)ncc1-c1nnnn1-c1ccccc1	-6	-6	10	36	35	6
